NS1 function inh – influenza NS1 inhibition; Potency, µM (highest dose often 46.1 µM); 270,000 tested, 0.4% active; AID 2326; calls by dose curve; also: actives are rising curves; nearly all actives have a fitted effect of over 50% in size
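Read-out: OD600 growth recovery of NS1-expressing budding yeast. Cells grown overnight at 30C in -URA glucose medium, washed, resuspended and diluted 1:100 in 2% galactose assay medium, pH 6.0. Same strain lacking NS1 served as positive control.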
Shiga inhibitor – Shiga toxin inhibition; Vero cells, Shiga toxin protein synthesis inhibition reporter; inhibition, % at 38.7 µM; 290,000 tested, 9.2% active; AID 2315; in the data active = inhibition mostly above about 28%, no sharp cut-off; inactive = mostly below about 43%
Pf growth 48h – inhibits P. falciparum growth in the first generation, 48 h; AID 504832; P. falciparum luciferase growth in erythrocytes, 48 h; 310,000 tested, 5.9% active; Potency, µM (series often up to 28.7 µM), usual class: inhibitors
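A one-generation exposure of luciferase-tagged malaria parasites in RPMI 1640/Albumax erythrocyte culture, 37 C and 5% CO2. Inhibition is inferred from decreased luminescence after adding detection reagent.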
CHX counter – counter-screen hit for Shiga toxin inhibitors, cycloheximide | max response, % | 300,000 tested, 12% active | cell reporter, cycloheximide protein synthesis inhibition counterscreen; in the data active = max response mostly above about 13%, no sharp cut-off; inactive = mostly below about 14%; also: read at 38.3 µM for the half of the compounds with a filed dose
Pf growth 96h – P. falciparum growth inhibition at 96 hour, primary screen for plastid delayed-death inhibitors. 320,000 tested, 6.9% active. Potency, µM (series often up to 28.7 µM), usual class: inhibitors. P. falciparum luciferase reporter growth, 96 h
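Delayed-death screen, second-generation endpoint: infected erythrocytes, 2% hematocrit, 0.05% parasitemia final; 96 hours at 37 C, 5% CO2; luciferase detection reagent; luminescence decrease equals reduced growth.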
Giardia FBPA inh – inhibitors of Giardia lamblia fructose-1,6-bisphosphate aldolase; purified Giardia FBPA; Potency, µM (top dose mostly 59.6 µM), usual class: inhibitors; 290,000 tested, 0.71% active; AID 2451; also: nearly all actives have a fitted effect of over 55% in size
Target sequence (A8B2U2 whole entry, looked up): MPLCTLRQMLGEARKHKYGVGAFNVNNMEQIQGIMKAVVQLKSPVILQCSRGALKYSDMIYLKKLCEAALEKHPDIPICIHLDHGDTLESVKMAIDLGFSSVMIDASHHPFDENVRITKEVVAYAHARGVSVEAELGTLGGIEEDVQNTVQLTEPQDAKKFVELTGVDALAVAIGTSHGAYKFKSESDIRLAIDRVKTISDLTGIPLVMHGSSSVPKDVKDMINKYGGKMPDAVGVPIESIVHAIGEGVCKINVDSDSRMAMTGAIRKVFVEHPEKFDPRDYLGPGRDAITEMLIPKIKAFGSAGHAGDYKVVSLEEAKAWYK
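Giardia FBPA (40 nM reagent) was preincubated 10 min at RT with compound (up to 57.5 uM final), then substrate plus GAPDH/TPI/NAD/arsenate coupling system with diaphorase/resazurin was added; resorufin fluorescence (525/598 nm) was read after 20 min.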
Of the large screens only hits and unclear results are named; the others gave an inactive call; ! = not confirmed by another sample. Hits are enriched below; roughly 21% of the tested compounds scored in any of these assays. Unless noted, calls follow the shape of the dose curve; as a rule, active = well fitted curve in the direction sought with a large enough effect; inconclusive = small, poorly fitted or top-dose-only effect, or another doubt; inactive = no such curve, though single readings can be large; an effect the other way counts as inactive or inconclusive.

N#Cc1ccc(C(c2nnnn2C2CCCC2)N2CCC(Cc3ccccc3)CC2)cc1 (stereo unspecified)	Pf growth 48h 4.65µM (no result: Giardia FBPA inh)
O=C(Nc1ccnn1C1CCN(C(=O)c2ccccc2C(F)(F)F)CC1)C1CC1	NS1 function inh inconclusive, CHX counter 27 (no result: Giardia FBPA inh)
Cc1ccccc1C(=O)OCCCN=C1NS(=O)(=O)c2ccccc21	none
Cc1ccc(C(=O)/C=C2\NCC(C)NC2=O)cc1 (stereo unspecified)	Pf growth 96h inconclusive (no result: Giardia FBPA inh)
Cn1ccnc1SCC(=O)Nc1ccc(Br)cc1C(F)(F)F	Shiga inhibitor 117, CHX counter 22, Pf growth 96h inconclusive (no result: Giardia FBPA inh)
CCC(Sc1ccc2nnc(CCNS(=O)(=O)c3ccc(OC)cc3)n2n1)C(=O)OC (stereo unspecified)	Pf growth 96h 7.4µM (no result: NS1 function inh)
O=c1[nH][nH]c2ccccc2c1=O	none
COc1cc(NC(=O)CCc2nnc3ccc(N4CCCCC4)nn23)cc(OC)c1OC	Pf growth 48h inconclusive, Pf growth 96h 10µM (no result: Giardia FBPA inh)
CCc1cc2c(COC(=O)c3cc(S(=O)(=O)N4CCOCC4)ccc3F)cc(=O)oc2cc1O	Pf growth 48h inconclusive, Pf growth 96h 15µM (no result: NS1 function inh, Shiga inhibitor, CHX counter, Giardia FBPA inh)
O=C(/C=C/c1ccc(Br)cc1)NC1CCCCCC1	Shiga inhibitor 62.3, CHX counter 17.3
CC1S/C(=N/N=C2CCC(C(C)(C)C)CC2)NC1=O (stereo unspecified)	CHX counter 26
Cc1ccc(N(C(=O)CCC(=O)Nc2cc(C)on2)C(C(=O)NC2CCCC2)c2ccccc2)cc1 (stereo unspecified)	Pf growth 48h 12µM
CC(=O)OCCN1C(=O)c2c(C)nc3ccc(S(=O)(=O)N4CCOCC4)cc3c2C1=O	none (no result: NS1 function inh, Pf growth 48h, Pf growth 96h)
CN(/N=C/c1ccncc1)c1cnn(-c2ccc(F)c(Cl)c2)c(=O)c1Cl	Shiga inhibitor 46, Pf growth 48h inconclusive, CHX counter 27
CCOc1ccc(Oc2ccc(C(F)(F)F)cc2NC(=O)C2=COCCO2)cc1	Pf growth 48h 15µM, Pf growth 96h inconclusive (no result: NS1 function inh, Shiga inhibitor, CHX counter, Giardia FBPA inh)
O=C(CCCCCn1c(=S)[nH]c2cc3c(cc2c1=O)OCO3)N1CCN(C(=O)c2ccco2)CC1	Pf growth 48h inconclusive, Pf growth 96h inconclusive
Cc1ccccc1-n1nc2c(c1NC(=O)/C=C\c1ccc3c(c1)OCO3)CSC2	Pf growth 48h inconclusive, Pf growth 96h 11.7µM
COc1cccc(C2(c3cccc(OC)c3)CC2C(=O)Nc2cccc3ccccc23)c1 (stereo unspecified)	Pf growth 48h 9.28µM, Pf growth 96h 5.22µM
COc1ccc(N/N=C(\C#N)C(N)=O)cc1	CHX counter 13
COc1ccc(OC)c(NC2c3ccccc3C(=O)N2c2cccnc2)c1 (stereo unspecified)	none (no result: Pf growth 48h)
Cc1[nH]c(C)c(Cl)c(=O)c1Cl	Pf growth 48h 6µM, Pf growth 96h 3.4µM (no result: NS1 function inh, Shiga inhibitor, CHX counter)
Nc1nc(SCC(=O)c2cc3ccccc3o2)n[nH]1	Giardia FBPA inh inconclusive
CC(=O)Oc1ccc(C(=O)Nc2ccc3c(c2)C(=O)N(CCC(=O)O)C3=O)cc1	Pf growth 96h 12µM (no result: Pf growth 48h)
c1ccc(-c2nc3c4ccccc4ccn3c2CN2CCOCC2)cc1	Shiga inhibitor 64, CHX counter 49, Giardia FBPA inh inconclusive
C[C@@H](CS(=O)(=O)Cc1ccccc1)C(N)=O	none (no result: Shiga inhibitor, Pf growth 48h, CHX counter, Pf growth 96h, Giardia FBPA inh)
O=C(CN1CCN(c2ccccn2)CC1)Nc1cc(C(F)(F)F)ccc1Cl	Pf growth 48h 9.3µM (no result: Pf growth 96h)
C=CCOc1ccccc1CN1CCC(Oc2cc(C(=O)NC3CC3)ccc2OC)CC1	Pf growth 48h inconclusive (no result: Giardia FBPA inh)
CC(C)C[C@H](NC(=O)Nc1ccc2c(c1)OCCO2)C(=O)O	none
O=C(COc1ccc2ccccc2c1)Nc1nccs1	Shiga inhibitor 52, CHX counter 42
O=C(Nc1cccc(Cl)c1)Nc1ccccc1C(=O)O	Shiga inhibitor 47.0, CHX counter 23.9
Cc1ccc2c(c1)C(c1ccncc1)=NNC(c1ccccc1)=N2	Shiga inhibitor 103, CHX counter 50, Pf growth 96h inconclusive
COc1ccc2[nH]cc(/C=C/C(=O)c3ccccc3)c2c1	Shiga inhibitor 131.0, CHX counter 104.9
O=C(Nc1cc([N+](=O)[O-])ccc1Cl)c1cccnc1	Pf growth 96h inconclusive (no result: Shiga inhibitor)
COc1ccc(CC(=O)OCC(=O)N(C)C2CCS(=O)(=O)C2)cc1OC (stereo unspecified)	none (no result: NS1 function inh, Shiga inhibitor, CHX counter, Giardia FBPA inh)
Cc1cc(C2=NNC(=NC3CC3)SC2)c(C)n1-c1ccccc1	Pf growth 48h inconclusive, Pf growth 96h inconclusive
CC(=O)SC1CC(=O)N(c2c(C)cccc2C)C1=O (stereo unspecified)	Pf growth 48h 1.9µM
CCc1nc2sc3c(O)cc(=O)[nH]c3c2cc1C	Pf growth 96h inconclusive (no result: NS1 function inh)

Source: PubChem BioAssay
